# Source: PubChem BioAssay
# The full list was thinned out, with hits kept by preference.
# VCAM1 pot: enhances TNF alpha induced VCAM1 expression in HUVEC; 93,000 tested, 0.19% active; HUVEC TNFa-stimulated VCAM-1 immunofluorescence, high-content imaging; scaled per plate to unstimulated/TNFa-only wells; activation, % at 2 µM;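 active = activation above the screen mean plus 3 SD, with well images confirming the hit on visual review, cut at about 28% in these data, passing the limit was not always enough; inconclusive = activation above that limit but images do not confirm it; inactive = activation not above that limit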;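 note: signal is the number of cytoplasmic VCAM-1 stained grains per positive cell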
# VCAM1 pot confirm: potentiators of TNFa-induced VCAM1 expression, confirmation, imaging, HUVEC, triplicate retest | shares compounds with VCAM1 pot | HUVEC TNFa-stimulated VCAM-1 immunofluorescence imaging | activation, % at 2 µM | 230 tested, under 10 active | AID 1034;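 active = activation above 30% in triplicate retests at 2 µM, then confirmed by visual review of the well images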;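 note: scaled per plate between unstimulated and TNFa-stimulated DMSO control wells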
# * marks the source's active call; other numbers are inactive results; ? = inconclusive.
SMILES,VCAM1 pot,others
O=C(O)CCCC(=O)Nc1ccccc1C(=O)O,1.5,
Cc1cc2ncn(-c3ncnc4scc(-c5ccccc5)c34)c2cc1C,8.2,
CCCSC1=C(C#N)C(c2cccnc2)C(C(=O)OCC)=C(c2ccccc2)N1 (stereo not drawn),18.1,
N#Cc1cc2c(=O)n3ccccc3nc2n(CC2CCCO2)c1=N (stereo not drawn),47.0*,
O=C(CN1C(=O)c2ccccc2C1=O)NCC1COc2ccccc2O1 (stereo not drawn),-16.8,
CC(=O)c1ccc(N2CCN(S(=O)(=O)c3cccc(S(=O)(=O)N4CCOCC4)c3)CC2)cc1,-7.6,
CN(C)c1oc(-c2cccs2)nc1C#N,0.4,
CNc1c([N+](=O)[O-])cnn1-c1ccccc1Cl,3.2,
CCOC(=O)Cc1csc(NC(=O)CSc2nnnn2-c2ccc(C)cc2C)n1,-2.9,
FC(F)(F)c1cc(-c2ccc3c(c2)OCO3)nc(NCc2ccco2)n1,-77.6,
Cc1cc(-c2[nH]nc3c2C(c2cccc(O)c2)C(C#N)=C(N)O3)c(C)s1 (stereo not drawn),-30.9,
Cn1cccc1CC(=O)N/N=C\c1cccs1,-8.6,
CCOC(=O)C1=C(O)/C(=C/c2cn(CC(=O)NCC3CCCO3)c3ccccc23)SC1=Nc1ccc(C)cc1 (stereo not drawn),-88.6,
O=C(Oc1csc(=S)n1C(=O)c1ccccc1)c1ccccc1,-98.4,
Nc1nonc1-c1nc2ccccc2n1Cc1ccccc1,-1.9,
O=C(c1ccc2c(c1)[nH]c(=S)n1c3ccccc3nc21)N1CCN(c2ncccn2)CC1,-1.0,
COc1ccc(NC(=O)c2ccc(CN3CCN(c4ccccc4)CC3)cc2)cc1OC,?,VCAM1 pot confirm=-6.6
NC(=O)CCN(Cc1ccccc1)S(=O)(=O)c1ccccc1,6.1,
COCCNc1nc(C(C)(C)C)nc2c1nnn2Cc1ccccc1Cl,-17.1,
Fc1cccc(-c2nn[nH]n2)c1,30.8*,VCAM1 pot confirm=-21.2
COc1ccc(Cl)cc1NC(=O)COc1cccc(-n2cnnn2)c1,?,VCAM1 pot confirm=6.6
COCCNC(=O)CSc1nc2ccccc2c(=O)n1CC1CCCO1 (stereo not drawn),9.5,
N#CC(C(=O)C12CC3CC(CC(C3)C1)C2)c1nc2ccccc2[nH]1 (stereo not drawn),-8.5,
COc1ccc(NC(=O)/C(Cl)=C(/Cl)S(=O)(=O)Cc2ccc(C)cc2)cn1,-50.7,
COC(=O)c1cccc(S(=O)(=O)N(Cc2ccco2)Cc2cc3ccc(OC)cc3[nH]c2=O)c1,-87.1,
SMILES,VCAM1 pot,others
Cc1cc(=O)n(CC(C)C)c(O)c1C#N,-11.7,
COc1ccc(CC(NC(C)=O)C(=O)NC2CCN(C(=O)Nc3ccccc3Cl)CC2)cc1OC (stereo not drawn),9.2,
CCCCN(CCCNC(=O)c1c(C)cc(=O)oc1C)c1ccccc1,39.5*,VCAM1 pot confirm=-5.7
Nc1ccc(NC(=O)c2cccs2)c(Cl)c1,9.6,
CCOC(=O)c1cc(C#N)c(N2CCCC2)nc1-c1ccccc1,-7.4,
COc1cc(NC(=O)NCCN2CCN(c3ccc(Cl)cc3)CC2)ccc1C,-1.4,
COc1ccc(S(=O)(=O)NC(CC(=O)NCc2ccco2)C(C)C)cc1 (stereo not drawn),-100.0,
CCc1ccc2c(c1)C(NC(C)=O)C(=O)N2CC (stereo not drawn),6.4,
CC(NS(=O)(=O)c1ccccc1)C(=O)Nc1ccc(S(N)(=O)=O)cc1 (stereo not drawn),18.7,
N#CC1=C(N)Oc2n[nH]c(-c3ccccc3)c2C1c1cccnc1 (stereo not drawn),94.0*,VCAM1 pot confirm=-14.1
C1=C(CCNCC2CC2)CCCC1,0.4,
CN(C)S(=O)(=O)Oc1ccsc1C(=O)Nc1ccc(Cl)cc1,4.7,
COc1cc(NC(=S)NC(=O)c2ccc(C)cc2C)ccc1NC(=O)c1cccs1,-5.1,
CCCCSc1nc(C)cc(SCC(=O)N/N=C/c2cccc(OC)c2O)n1,-44.1,
O=C(NCCC1=CCCCC1)c1ccc(F)c(S(=O)(=O)N2CCOCC2)c1,-2.8,
CCOc1ccc(C2N(c3ccc(F)cc3)C(=O)C3CCCN32)cc1 (stereo not drawn),-1.0,
COc1cccc(CN(C(=O)c2cc3ccccc3oc2=O)C2CC2)c1,3.8,
O=c1c2ccccc2nc2ccc(NCc3ccco3)nn12,-0.9,
O=C(COc1ccc2ccccc2c1)N1CCN(c2ccccc2O)CC1,-17.4,
Cc1occc1C(=O)N1N=C(C2CC2)CC1(O)C(F)(F)F (stereo not drawn),-5.6,
CCOC(=O)CSc1nc2ccc(C)cc2cc1C#N,-9.0,
CCOC(=O)C1CCN(C(=O)C2CCN(c3nc4ccc(OC)cc4s3)CC2)CC1,114.0*,VCAM1 pot confirm=-3.2
CCN1C(=O)/C(=C/c2cn(C)nc2C)SC1=S,53.4*,VCAM1 pot confirm=-4.9
CCOC(=O)c1[nH]c(C)c(C(=O)N2CCc3ccccc32)c1C,-53.7,
CCOC(=O)CSC1=C(C#N)C(c2ccccc2F)C(C(C)=O)=C(C)N1 (stereo not drawn),-9.7,
CC(=O)c1c(C)cc(C)c(CSc2nnc(-c3ccco3)o2)c1C,15.7,
CCCCn1c(SCC(=O)c2ccc3c(c2)OCCO3)nnc1-c1ccco1,-1.5,
